PubChem BioAssay AID1159580 (chemical genetic matrix, 2015)
About 2,000 (36%) of roughly 5,500 compounds were called active. Not shown: some 18% with an inconclusive outcome. Rule as the data show it: active = normalized growth mostly below about 0.91 (no sharp cut-off); inconclusive = no clear call, values can overlap the other calls; inactive = mostly above about 0.92. This is one part of the list.

Test: chemical genetic growth profiling, strain panel (AID 1159580);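 also: tested at 20 µM; growth read once vehicle control cultures reached saturation at 30 °C; 1 = growth at the plate median or of vehicle wells; lower values mean less growth of the strain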
Conditions: growth OD

Measured: normalized growth

CCOC(=O)C(Cc1ccc(O)cc1)NC(C)=O (configuration not stated)
inactive: S. cerevisiae deletion strains, locus YJR075W, strain HOC1, stronger effect = lower value 1.01 | S. cerevisiae deletion strains, locus YKL009W, strain mrt4, stronger effect = lower value 0.996 | S. cerevisiae deletion strains, locus YKL068W, stronger effect = lower value 1 | S. cerevisiae deletion strains, locus YKL085W, strain MDH1 (second series), stronger effect = lower value 1 | S. cerevisiae deletion strains, locus YKL085W, strain MDH1, stronger effect = lower value 1 | S. cerevisiae deletion strains, locus YKL160W, strain elf1, stronger effect = lower value 1.02 | S. cerevisiae deletion strains, locus YKL190W, strain CNB1, stronger effect = lower value 1.01 | S. cerevisiae deletion strains, locus YKR001C, strain vps1, stronger effect = lower value 0.995 | S. cerevisiae deletion strains, locus YKR026C, strain gcn3, stronger effect = lower value 1 | S. cerevisiae deletion strains, locus YKR091W, strain srl3, stronger effect = lower value 1 | S. cerevisiae deletion strains, locus YLL001W, strain dnm1, stronger effect = lower value 1.01 | S. cerevisiae deletion strains, locus YLL026W, stronger effect = lower value 0.997 | S. cerevisiae deletion strains, locus YLL041C, strain sdh2, stronger effect = lower value 1 | S. cerevisiae deletion strains, locus YLR027C, strain aat2, stronger effect = lower value 1 | S. cerevisiae deletion strains, locus YLR039C, strain RIC1, stronger effect = lower value 1.03 | S. cerevisiae deletion strains, locus YLR058C, strain SHM2, stronger effect = lower value 1.02 | S. cerevisiae deletion strains, locus YLR102C, strain apc9, stronger effect = lower value 1.01 | S. cerevisiae deletion strains, locus YLR113W, strain HOG1, stronger effect = lower value 1.01 | S. cerevisiae deletion strains, locus YLR221C, strain rsa3, stronger effect = lower value 0.987 | S. cerevisiae deletion strains, locus YLR258W, strain gsy2, stronger effect = lower value 1.01 | S. cerevisiae deletion strains, locus YLR262C, strain YPT6 (second series), stronger effect = lower value 0.968 | S. cerevisiae deletion strains, locus YLR262C, strain YPT6, stronger effect = lower value 1.01 | S. cerevisiae deletion strains, locus YLR268W, strain sec22, stronger effect = lower value 1.01 | S. cerevisiae deletion strains, locus YLR320W, strain mms22, stronger effect = lower value 0.994 | S. cerevisiae deletion strains, locus YLR330W, strain CHS5, stronger effect = lower value 1.01 | S. cerevisiae deletion strains, locus YLR342W, strain FKS1 (second series), stronger effect = lower value 1.07 | S. cerevisiae deletion strains, locus YLR342W, strain FKS1, stronger effect = lower value 1.01 | S. cerevisiae deletion strains, locus YLR357W, strain rsc2, stronger effect = lower value 1.01 | S. cerevisiae deletion strains, locus YLR370C, strain arc18, stronger effect = lower value 1 | S. cerevisiae deletion strains, locus YLR371W, strain rom2, stronger effect = lower value 1.02 | S. cerevisiae deletion strains, locus YLR384C, strain iki3, stronger effect = lower value 1 | S. cerevisiae deletion strains, locus YLR418C, strain cdc73, stronger effect = lower value 1 | S. cerevisiae deletion strains, locus YML016C, strain PPZ1, stronger effect = lower value 1.01 | S. cerevisiae deletion strains, locus YML032C, strain rad52, stronger effect = lower value 0.989 | S. cerevisiae deletion strains, locus YML120C, strain ndi1, stronger effect = lower value 1.01 | S. cerevisiae deletion strains, locus YML124C, strain tub3, stronger effect = lower value 0.999 | S. cerevisiae deletion strains, locus YMR058W, strain fet3, stronger effect = lower value 1.01 | S. cerevisiae deletion strains, locus YMR078C, strain ctf18, stronger effect = lower value 1.01 | S. cerevisiae deletion strains, locus YMR125W, strain sto1, stronger effect = lower value 0.995 | S. cerevisiae deletion strains, locus YMR129W, stronger effect = lower value 1.01 | S. cerevisiae deletion strains, locus YMR205C, strain PFK2, stronger effect = lower value 0.997 | S. cerevisiae deletion strains, locus YMR223W, strain ubp8, stronger effect = lower value 0.987 | S. cerevisiae deletion strains, locus YMR231W, strain pep5, stronger effect = lower value 1.01 | S. cerevisiae deletion strains, locus YMR263W, strain SAP30, stronger effect = lower value 1.01 | S. cerevisiae deletion strains, locus YMR307W, strain GAS1, stronger effect = lower value 1.06 | S. cerevisiae deletion strains, locus YNL067W, strain RPL9B, stronger effect = lower value 1.02 | S. cerevisiae deletion strains, locus YNL071W, strain lat1, stronger effect = lower value 1 | S. cerevisiae deletion strains, locus YNL128W, strain TEP1, stronger effect = lower value 1.02 | S. cerevisiae deletion strains, locus YNL153C, strain GIM3, stronger effect = lower value 1.01 | S. cerevisiae deletion strains, locus YNL183C, strain NPR1, stronger effect = lower value 0.879 | S. cerevisiae deletion strains, locus YNL209W, strain ssb2, stronger effect = lower value 0.996 | S. cerevisiae deletion strains, locus YNL233W, strain BNI4, stronger effect = lower value 1.01 | S. cerevisiae deletion strains, locus YNL248C, strain rpa49, stronger effect = lower value 0.999 | S. cerevisiae deletion strains, locus YNL250W, strain rad50, stronger effect = lower value 0.992 | S. cerevisiae deletion strains, locus YNL271C, strain bni1, stronger effect = lower value 0.993 | S. cerevisiae deletion strains, locus YNL298W, strain CLA4, stronger effect = lower value 1.01 | S. cerevisiae deletion strains, locus YNL307C, strain MCK1, stronger effect = lower value 1 | S. cerevisiae deletion strains, locus YNL322C, strain KRE1 (second series), stronger effect = lower value 1.05 | S. cerevisiae deletion strains, locus YNL322C, strain KRE1, stronger effect = lower value 1.01 | S. cerevisiae deletion strains, locus YNR049C, strain mso1, stronger effect = lower value 1.02 | S. cerevisiae deletion strains, locus YNR052C, strain pop2, stronger effect = lower value 0.993 | S. cerevisiae deletion strains, locus YOL006C, strain TOP1, stronger effect = lower value 1.06 | S. cerevisiae deletion strains, locus YOL012C, strain htz1 0.841 | S. cerevisiae deletion strains, locus YOL147C, strain pex11, stronger effect = lower value 0.997 | S. cerevisiae deletion strains, locus YOR001W, strain rrp6, stronger effect = lower value 0.949 | S. cerevisiae deletion strains, locus YOR061W, strain CKA2, stronger effect = lower value 1.02 | S. cerevisiae deletion strains, locus YOR069W, strain VPS5, stronger effect = lower value 1.01 | S. cerevisiae deletion strains, locus YOR070C, strain gyp1, stronger effect = lower value 1 | S. cerevisiae deletion strains, locus YOR080W, strain dia2, stronger effect = lower value 1.01 | S. cerevisiae deletion strains, locus YOR083W, strain WHI5, stronger effect = lower value 1.03 | S. cerevisiae deletion strains, locus YOR106W, strain vam3, stronger effect = lower value 1.04 | S. cerevisiae deletion strains, locus YOR136W, strain idh2, stronger effect = lower value 0.989 | S. cerevisiae deletion strains, locus YOR144C, strain elg1, stronger effect = lower value 1.01 | S. cerevisiae deletion strains, locus YOR184W, strain ser1, stronger effect = lower value 1.01 | S. cerevisiae deletion strains, locus YOR231W, strain MKK1, stronger effect = lower value 0.971 | S. cerevisiae deletion strains, locus YOR265W, strain rbl2, stronger effect = lower value 1 | S. cerevisiae deletion strains, locus YOR270C, strain vph1, stronger effect = lower value 1 | S. cerevisiae deletion strains, locus YOR290C, strain snf2, stronger effect = lower value 1.03 | S. cerevisiae deletion strains, locus YOR316C, strain cot1, stronger effect = lower value 1.02 | S. cerevisiae deletion strains, locus YPL051W, strain arl3, stronger effect = lower value 1.03 | S. cerevisiae deletion strains, locus YPL055C, strain LGE1, stronger effect = lower value 1.01 | S. cerevisiae deletion strains, locus YPL078C, strain atp4, stronger effect = lower value 1.02 | S. cerevisiae deletion strains, locus YPL106C, strain sse1, stronger effect = lower value 1.03 | S. cerevisiae deletion strains, locus YPL240C, strain hsp82, stronger effect = lower value 1 | S. cerevisiae deletion strains, locus YPL241C, strain CIN2, stronger effect = lower value 1.01 | S. cerevisiae deletion strains, locus YPL256C, strain CLN2, stronger effect = lower value 0.93 | S. cerevisiae deletion strains, locus YPR119W, strain clb2, stronger effect = lower value 1.01 | S. cerevisiae deletion strains, locus YPR141C, strain kar3, stronger effect = lower value 0.995 | S. cerevisiae deletion strains, locus YPR163C, strain tif3, stronger effect = lower value 1 | S. cerevisiae deletion strains, locus YPR167C, strain met16, stronger effect = lower value 1 | S. cerevisiae deletion strains, strain wtn01, stronger effect = lower value 1.01 | S. cerevisiae strains, strain wild type, stronger effect = lower value 1.01
